According to the supplement of paper PMC7695840:
Structures can show the parent of a compound that is named as a salt.

Each compound was assayed on Staphylococcus aureus MW2 (mecA+) (assay: normalized DsRed fluorescence (growth of mecA+ strain) (fraction of control range); higher = more growth of mecA+ strain). Conditions: compound concentration: 150 uM; cefoxitin: subinhibitory; fluorescent label: DsRed.
Method in brief: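 Pre-induced S. aureus MW2 mecA+ (DsRed) and ΔmecA (GFP) cells were mixed 1:1 in LB with a daily-set subinhibitory cefoxitin dose. They were dispensed at 5 µL/well onto 150 μM compound (1.5% DMSO) in 1536-well plates, single replicate. Growth was 20 h at 37 °C, 90% humidity, unshaken, and DsRed (540/590) and GFP (485/520) were then read. Each channel was scaled per plate between the medians of the single-strain controls. Plates with high No Treatment ratios and rows with DsRed/GFP >10 were excluded.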

Structure (SMILES)	normalized DsRed fluorescence
N[C@@H](Cc1cc(I)c(Oc2cc(I)c(O)c(I)c2)c(I)c1)C(=O)O	0.575
CN(C/C=C/C#CC(C)(C)C)Cc1cccc2ccccc12 [Terbinafine hydrochloride (Lamisil)]	0.483
C#Cc1cccc(Nc2ncnc3cc4c(cc23)OCCOCCOCCO4)c1 [Icotinib]	0.429
CNC[C@H](O)c1ccc(O)c(O)c1	0.812
CCCC1O[C@@H]2C[C@H]3[C@@H]4CCC5=CC(=O)C=C[C@]5(C)[C@H]4[C@@H](O)C[C@]3(C)[C@]2(C(=O)CO)O1 (some centres undefined)	1.12
O=C1CCc2ccc(OCCCCN3CCN(c4cccc(Cl)c4Cl)CC3)cc2N1	0.824
CN1CCCN=C1/C=C/c1cccc(O)c1	0.787
O=C1CCc2cc(OCCCCc3nnnn3C3CCCCC3)ccc2N1	0.561
OCCN(CCO)c1nc(N2CCCCC2)c2nc(N(CCO)CCO)nc(N3CCCCC3)c2n1	0.744
Cc1nnc(C(=O)NC(C)(C)c2nc(C(=O)NCc3ccc(F)cc3)c(O)c(=O)n2C)o1 [Raltegravir (MK-0518)]	0.507
Oc1ncnc2[nH]ncc12	0.531
Cn1ncnc1[C@H]1c2n[nH]c(=O)c3cc(F)cc(c23)N[C@@H]1c1ccc(F)cc1 [Talazoparib (BMN 673)]	0.777
CCCNS(=O)(=O)Nc1ncnc(OCCOc2ncc(Br)cn2)c1-c1ccc(Br)cc1 [Macitentan]	0.379
CCCc1nc2c(C)cc(-c3nc4ccccc4n3C)cc2n1Cc1ccc(-c2ccccc2C(=O)O)cc1	0.194
Cc1cc(CC(=O)O)n(C)c1C(=O)c1ccc(Cl)cc1	0.63
COCCOC(=O)C1=C(C)NC(C)=C(C(=O)OC(C)C)C1c1cccc([N+](=O)[O-])c1 (centres undefined)	0.85
CN(C)c1nc(N(C)C)nc(N(C)C)n1	0.887
CN(C)CCOc1ccc(/C(=C(/CCCl)c2ccccc2)c2ccccc2)cc1	0.0394
CCC(C)CCCCC(=O)NC(CCN)C(=O)NC(C(=O)NC(CCN)C(=O)NC1CCNC(=O)C(C(C)O)NC(=O)C(CCN)NC(=O)C(CCN)NC(=O)C(CC(C)C)NC(=O)C(Cc2ccccc2)NC(=O)C(CCN)NC1=O)C(C)O (centres undefined)	1.05
CC(C)(C)NCC(O)COc1cccc2c1CCC(=O)N2 (centres undefined)	1.11

Structure (SMILES)	normalized DsRed fluorescence
COC(=O)Nc1nc2cc(Sc3ccccc3)ccc2[nH]1	0.601
N#Cc1ccc2[nH]cc(CCCCN3CCN(c4ccc5oc(C(N)=O)cc5c4)CC3)c2c1	0.987
CCCCC1C(=O)N(c2ccccc2)N(c2ccc(O)cc2)C1=O (centres undefined)	0.377
CN1CC(=O)N2[C@H](c3ccc4c(c3)OCO4)c3[nH]c4ccccc4c3C[C@@H]2C1=O	0.636
c1cc(CN2CCCNCCNCCCNCC2)ccc1CN1CCCNCCNCCCNCC1 [Plerixafor]	0.938
Clc1ccc(COC(Cn2ccnc2)c2ccc(Cl)cc2Cl)cc1 (centres undefined) [Econazole nitrate (Spectazole)]	0.01
COc1ccc(O)cc1	0.504
COc1ccc2c(c1)C(=O)N(CCc1ccc(S(=O)(=O)NC(=O)NC3CCCCC3)cc1)C(=O)C2(C)C [Gliquidone]	0.134
NC(=O)c1cn(Cc2c(F)cccc2F)nn1 [Rufinamide (Banzel)]	0.955
NS(=O)(=O)c1cc2c(cc1Cl)NCNS2(=O)=O	0.865
CC1(C)S[C@@H]2[C@H](NC(=O)[C@H](C(=O)O)c3ccsc3)C(=O)N2[C@H]1C(=O)O	0.864
COc1cc(C)c(/C=C/C(C)=C/C=C/C(C)=C/C(=O)O)c(C)c1C [Acitretin]	0.289
CN(c1nccc(=O)[nH]1)C1CCN(c2nc3ccccc3n2Cc2ccc(F)cc2)CC1 [Mizolastine (Mizollen)]	0.462
CN(C)CCCN1c2ccccc2Sc2ccccc21	1.06
Cc1cc(C(C)(C)C)c(O)c(C)c1CC1=NCCN1 [Oxymetazoline hydrochloride]	1.28
C=C[C@H]1CN2CC[C@H]1C[C@H]2[C@H](O)c1ccnc2ccc(OC)cc12	0.748
CC(C)(C)NCC(O)c1cc(O)cc(O)c1 (centres undefined)	0.611
C[C@@H]1C[C@H]2[C@@H]3CCC4=CC(=O)C=C[C@]4(C)[C@@]3(F)[C@@H](O)C[C@]2(C)[C@@]1(O)C(=O)CO	0.687
CN[C@@H]1[C@@H](O)[C@@H](O[C@@H]2[C@@H](O)[C@H](O[C@H]3OC(CN)=CC[C@H]3N)[C@@H](N)C[C@H]2N)OC[C@]1(C)O	0.916
